Measurements taken from PubChem BioAssay (NCATS).
Results filed as inconclusive are left out. A call without a number means that no potency is given here. Active and inactive are the calls of the source. Calls come from the whole dose curve; as a rule, active = well fitted inhibition curve with a large enough effect; inconclusive = small, poorly fitted or top-dose-only effect; inactive = flat fitted curve, though single readings scatter.

The molecules below were run against Calcium and integrin-binding protein 1 (Homo sapiens) (UniProt Q99828) (assay: Primary qHTS for Identification of Calcium Integrin Binding Protein 1 (CIB1) Competitor (AID 1508620; note: top concentration of the series differs between compounds)). Settings: CIB1-GST / FITC-alphaIIb peptide fluorescence polarization; series mostly up to 114 µM.
Chain of Calcium and integrin-binding protein 1 (Homo sapiens) (Q99828 whole entry, looked up): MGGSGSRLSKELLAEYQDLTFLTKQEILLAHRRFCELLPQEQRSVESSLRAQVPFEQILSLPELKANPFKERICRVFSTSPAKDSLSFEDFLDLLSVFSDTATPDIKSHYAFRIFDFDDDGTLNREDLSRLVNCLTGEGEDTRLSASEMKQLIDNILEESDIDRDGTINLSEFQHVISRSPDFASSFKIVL
Summary of the method: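 Fluorescence polarization competition: GST-tagged CIB1 (1 uM final) preincubated with compound 15 min at room temperature, then FITC-labelled alphaIIb peptide (100 nM final) added. After 15 min at room temperature, polarization read at Ex 480/Em 540.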

Row | SMILES | Potency
1 | CC1=C(C(=O)c2ccccc2)C(c2ccccc2Cl)N=C(Nc2nc3ccccc3o2)N1 (centres undefined) | inactive
2 | O=C1Nc2ccccc2/C1=C\c1ccc(O)c(F)c1 | inactive
3 | FC(F)(F)c1cccc(N2CCN(C(=S)Nc3ccncc3)CC2)c1 | inactive
4 | CC(C)c1ccccc1-c1ncc(N(C)C)c(NCc2ccc(-c3cccnc3)cc2)n1 | inactive
5 | CC(C)(C)c1ccc(-c2csc(N3CCC(C(N)=O)CC3)n2)cc1 | inactive
6 | CCC(=O)NC(c1ccco1)c1cc(Cl)c2cccnc2c1O (centres undefined) | inactive
7 | Cc1cc(N[S+](=O)([O-])c2ccc(NC(=O)Cc3ccc4c(c3)OCCO4)cc2)no1 | inactive
8 | COc1ccc(S(=O)(=O)Nc2ccc(C)c(C)c2)cc1 | inactive
9 | CCOc1ccccc1-c1nnc2n1N=C(c1ccccc1OC)CS2 | inactive
10 | O=C1Nc2ccccc2/C1=C\c1ccc(O)cc1 | inactive
11 | COc1cc(Cl)c(C)cc1NC(=O)C(OC(=O)CNC(=O)c1ccccc1)c1ccccc1 (centres undefined) | inactive
12 | Fc1ccccc1-c1nc(NCc2ccc(-c3cccnc3)cc2)c2ccccc2n1 | inactive
13 | S=C(Nc1cc(Cl)ccn1)N1CCN(c2ccc3ccccc3n2)CC1 | inactive
14 | Cc1ccnc(NC(=S)N2CCN(c3cccc(N(C)C)c3)CC2)c1 | inactive
15 | CC(=O)c1ccc(N2CCN(S(=O)(=O)c3ccc4c(c3)CCC(=O)N4)CC2)cc1 | inactive
16 | COCCNc1ccc(NC(=O)c2cccs2)cn1 | inactive
17 | c1ccc(OCc2nnc3n2N=C(c2ccccc2)CS3)cc1 | inactive
18 | Cc1noc(C)c1-c1ccc2ncnc(NCc3cccc(-c4ccccc4)c3)c2c1 | inactive
19 | Cc1ccc(C(=O)NC2CCN(C#N)CC2)cc1 | inactive
20 | Cc1c(P(=S)(c2ccccc2)c2ccccc2)[n+]2ccccc2n1CCCCCc1ccccc1 | inactive

Row | SMILES | Potency
21 | Cc1cnc(-c2ccccc2C2CC2)nc1NCc1ccc(-c2cccnc2)cc1 | inactive
22 | COc1cccc(OC2=NS(=O)(=O)c3ccccc32)c1 | inactive
23 | Cc1ccc(-c2nc(NCC(=O)Nc3cccc(C(=O)O)c3)c3ccccc3n2)cc1 | inactive
24 | Cc1csc(CNc2ncnc3ccc(-c4ccccc4Cl)cc23)c1 | inactive
25 | COc1cccc(C2c3c(ncn(-c4ccc5c(c4)OCO5)c3=N)Oc3ccc4ccccc4c32)c1 (centres undefined) | inactive
26 | Cc1cc(N[S+](=O)([O-])c2ccc(NC(=O)Cc3nc4ccc(Cl)cc4[nH]3)cc2)no1 | inactive
27 | C#CCOc1ccc(-c2no[n+]([O-])c2C#N)cc1 | inactive
28 | COc1ccc(C2=Nn3c(nnc3-c3ccccc3O)SC2)c(OC)c1 | inactive
29 | O=C1CCCC2=C1C(c1cccnc1Cl)N=C(Nc1nc3ccccc3o1)N2 (centres undefined) | inactive
30 | COc1ccc(C2=Nn3c(nnc3-c3ccccc3F)SC2)cc1OC1CCCC1 | inactive
31 | O=C(NCC#CCSc1nnc(-c2cccc3ccccc23)o1)c1cccs1 | inactive
32 | Cc1cc(-c2nnc3n2CCCC3)c(C)n1-c1ccccc1 | inactive
33 | Cc1cnccc1-c1nc(Nc2ccc(F)c(F)c2)c2ccccc2n1 | inactive
34 | Cc1ccc(CCN2C(=O)c3ccc(C(=O)O)cc3C2=O)cc1 | inactive
35 | c1nc(NCCCN2CCCCC2)c2cc(-c3ccc4c(c3)OCO4)ccc2n1 | inactive
36 | Cc1ccc(-c2csc3ncnc(Sc4nnnn4C)c23)cc1 | inactive
37 | O=C1COc2cc([S+](=O)([O-])Nc3ccc(Cl)c(Cl)c3)c(Cl)cc2N1 | inactive
38 | Cc1ccc(C(=O)NCC(=O)OC(C(=O)Nc2cc(C(F)(F)F)ccc2Cl)c2ccccc2)cc1 (centres undefined) | inactive
39 | O=C1c2ccccc2C(=O)N1c1cccc(O)c1 | inactive
